TrxR1 inh: inhibitors of rat thioredoxin reductase 1. Potency, µM (highest dose often 114 µM), usual class: inhibitors. O89049. recombinant rTrxR1, NADPH fluorescence consumption, selenite substrate. actives 1% (n = 390,000). AID 588453; also: nearly all actives have a fitted effect of over 65% in size
Target sequence (O89049 whole entry, looked up): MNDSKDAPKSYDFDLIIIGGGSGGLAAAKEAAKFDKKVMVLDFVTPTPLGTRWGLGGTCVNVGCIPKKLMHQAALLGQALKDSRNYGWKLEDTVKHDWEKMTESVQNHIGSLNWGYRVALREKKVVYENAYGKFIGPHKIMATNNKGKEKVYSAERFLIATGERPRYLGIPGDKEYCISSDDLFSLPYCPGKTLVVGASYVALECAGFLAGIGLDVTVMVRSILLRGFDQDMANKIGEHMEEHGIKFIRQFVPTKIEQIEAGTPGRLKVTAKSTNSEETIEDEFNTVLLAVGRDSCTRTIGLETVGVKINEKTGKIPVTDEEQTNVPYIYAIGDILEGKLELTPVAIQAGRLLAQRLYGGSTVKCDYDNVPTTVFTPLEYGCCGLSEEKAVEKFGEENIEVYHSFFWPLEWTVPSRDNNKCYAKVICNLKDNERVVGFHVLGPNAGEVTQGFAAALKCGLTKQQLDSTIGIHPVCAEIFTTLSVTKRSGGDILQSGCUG
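Rat TrxR1 (90 nM in the dispensed reagent) was pre-reduced with 400 uM NADPH for 5 min at room temperature, then incubated with compound for 15 min. After 400 uM selenite was added, NADPH fluorescence (Ex 340/Em 450 nm) was followed for 8 min.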
GCN5L2 inh: GCN5L2 (KAT2A) acetyltransferase inhibition | Q92830 | AID 504327 | actives 0.21% (n = 390,000) | GCN5L2 HAT assay, ThioGlo1 CoA-SH fluorescence | Potency, µM (titrated, usually from 58.9 µM), actives largely listed as inhibitors
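GCN5L2 (20nM final) in 50mM HEPES, 0.1mM EDTA pH 7.5, 0.01% Tween-20 was preincubated 15 min at room temperature with compound, then given ThioGlo1 (50uM), H3(1-25) peptide (75uM) and acetyl-CoA (70uM); CoA-thiol fluorescence (Ex340/Em540) was read at 0 and 20 min.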
VDR inh: vitamin D3 receptor (human) inhibition; P11473; VDR-SRC2-3 peptide fluorescence polarization, 2 h; Potency, µM, actives largely listed as inhibitors; actives 0.93% (n = 400,000); AID 504847
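Reagent solutions, kept cold and dark, are dispensed first; compounds are then pinned in at 23 nl, plates briefly spun, and incubated 2 h at ambient temperature. Inhibition of VDR–SRC2-3 peptide binding is read by fluorescence polarization.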
TrxR1 substrate: is turned over as a substrate by rat TrxR1. O89049. purified TrxR1 substrate turnover, NADPH consumption readout. Potency, µM (doses to about 114 µM). actives 0.01% (n = 390,000); also: nearly all actives have a fitted effect of over 50% in size
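Rat TrxR1, dispensed at 90 nM, was prereduced with 400 uM NADPH (final) for 5 min at ~22 deg C, then incubated with compound 15 min before 400 uM selenite. A first-read NADPH fluorescence drop versus no-compound background flagged substrates.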
Hits are given with their value; - = inactive; ? = inconclusive; . = no result given; ! = a repeat was not active; [ ] = dose if it differs, or a comment. Rows were chosen to be rich in hits. Some 1.8% of all compounds tested hit in one or more screens of this group. Calls follow the shape of the dose curve; as a rule, active = well fitted curve in the direction sought with a large enough effect; inconclusive = small, poorly fitted or top-dose-only effect, or another doubt; inactive = no such curve, though single readings can be large; an effect the other way counts as inactive or inconclusive.

SMILES	TrxR1 inh	GCN5L2 inh	VDR inh	TrxR1 substrate
O=[N+]([O-])c1ccc(Nc2nc(Cl)nc(NCCO)n2)cc1	-	-	-	-
Cc1ccc2c(c1)C/C(=C/c1ccc(N(C)C)cc1)C2=O	-	.	.	-
O=C(Nc1nc(-c2cc3ccccc3o2)cs1)c1ccc(S(=O)(=O)N2CCCC2)cc1	79.4µM	-	-	-
CN(Cc1ccccc1)C(=O)c1ccc2c(c1)N(Cc1ccc(Cl)cc1)C(=O)c1ccccc1S2=O (configuration not stated)	-	-	-	-
CC(C)C1Nc2ccc(C(=O)O)cc2C2C=CCC21 (configuration not stated)	?	-	?	-
COc1ccccc1/C=C/c1nc2ccccc2o1	-	.	.	-
CCn1c(=O)c([N+](=O)[O-])c(NCCN(C)C)c2ccccc21	-	-	-	-
O=C(O)CN1C(=O)/C(=C/c2ccsc2)SC1=S	-	-	-	-
Cc1cc(-c2ccc(C(=O)O)s2)cnc1N	20µM	-	-	-
O=C1S/C(=C\c2ccc(N3CCOCC3)o2)C(=O)N1Cc1c(F)cccc1Cl	2.5µM	?	?	-
COc1ccc(C(Nc2ccccn2)c2oc(CO)cc(=O)c2O)cc1 (configuration not stated)	8.91µM	-	?	-
O=[N+]([O-])c1ccc(/C=C/c2cc(Cl)nc3ccccc23)cc1	-	.	.	-
CCCS(=O)(=O)c1c(S(=O)(=O)CCC)c2c(N)cccn2c1C(=O)OC	7.9µM	-	-	-
O=C(OCCF)N1CCN(/[N+]([O-])=N/Oc2ccc([N+](=O)[O-])cc2[N+](=O)[O-])CC1	7.1µM	.	.	-
COc1ccccc1C1=NC(c2ccccc2)CN1c1ccccc1 (configuration not stated)	22µM	-	-	-
O=C(NNc1ccc(Cl)cc1)c1c(F)cccc1Cl	-	-	-	-
COc1ccc(CNC(=O)CCCOc2cc(=O)n(C)c3ccccc23)cc1	-	-	-	-
O=C1CC(c2ccco2)Sc2nc3ccccc3n21 (configuration not stated)	13µM	-	-	-
O=C(NCCc1ccccc1)c1ccc(=O)oc1	-	-	-	-
O=C(NCCCc1nc2ccccc2n1Cc1ccc(Cl)cc1Cl)c1ccco1	-	-	-	-
CC1CCCN(S(=O)(=O)c2ccc(NC(=O)CNC3CCCC3)cc2)C1 (configuration not stated)	-	-	-	-
CN(C(=O)COC(=O)c1nc(Cl)c(Cl)c(Cl)c1Cl)C1CCS(=O)(=O)C1 (configuration not stated)	14.1µM	-	-	-
Nc1ccc(O)c(C(=O)O)c1	.	?	44.7µM!	.
Cc1cc(C)cc(NC(=O)CSc2nc3ccccc3nc2N2CCCCC2)c1	-	35.5µM	-	-
CCCC(=O)NCc1ccc2c(c1)cc(C)n2C	-	-	-	-
SMILES	TrxR1 inh	GCN5L2 inh	VDR inh	TrxR1 substrate
COc1cccc(-c2ccc3c(N)c(C(=O)Nc4ccc(C)c(F)c4)sc3n2)c1	?	25.1µM	-	-
Cc1nc(N2CCCC2)c2c(C(=O)Nc3ccc(Br)cc3F)c(C)oc2n1	-	-	-	-
COCCOC(=O)N1CCN(/[N+]([O-])=N/Oc2ccc([N+](=O)[O-])cc2[N+](=O)[O-])CC1	8.9µM	.	.	-[0.457 µM]
Cc1ccccc1NC(=O)c1ccc([N+](=O)[O-])o1	-	-	-	-
O=[N+]([O-])c1cc(S(=O)(=O)NCCCN2CCOCC2)ccc1Cl	?	-	-	-
CCCN1C(=O)CC(c2ccco2)Sc2ccccc21 (configuration not stated)	?	-	-	-
COc1cc2nc(Cl)nc(NC3CCN(C)CC3)c2cc1OC	-	.	.	-
COc1cc2c(cc1CC=C(C)C)C(=O)C[C@@H](c1ccc(O)cc1)O2	.	-	-	.
CCCNC(=O)Cn1ncc2c3ccccc3n(CCC)c2c1=O	-	-	-	-
Cc1ccc(Cn2cnc3c(cnn3C(C)(C)C)c2=O)cc1F	-	.	.	-
CC(=O)C(=Nc1ccccc1Cl)NNc1ccc(Cl)cc1	?	-	45µM	-
COc1cc(C(=O)NC(c2ccc(Cl)cc2)c2cc(Cl)c3cccnc3c2O)cc(OC)c1OC (configuration not stated)	-	-	-	-
COc1ccc(-c2csc(-c3ccc(O)cc3)n2)cc1	56µM	-	?	-
Cc1ccc(Cl)cc1N1CCN(C(=O)Cn2cnc3nc4c(cc3c2=O)CCCC4)CC1	-	-	-	-
Cc1ccccc1OCC(=O)NN1C(=O)C2C3C=CC(O3)C2C1=O (configuration not stated)	32µM	-	-	-
CCC(CC)C(=O)Nc1ccc(-c2cn3cccnc3n2)cc1	79µM	?	-	-
Cc1cc(C)n2nc(/C(C#N)=C/c3ccccn3)c(C#N)c2n1	?	-	20µM	-
Cc1cccn2cc(CNC(=O)c3ccco3)nc12	-	35µM	-	-
CCCCN(CCCC)C(=O)c1cc(Cl)ccc1[N+](=O)[O-]	-	-	-	-
Cc1nc(C#N)nc(Oc2ccccc2)c1Cl	-	.	.	-
CC(C)(C)OC(=O)NS(=O)(=O)NOCc1ccccc1	-	.	.	-
CCSc1ncc(Cl)c(C(=O)Nc2sc3c(c2C(=O)NCCCOC)CCCC3)n1	-	-	-	-[0.457 µM]
Cc1c(Cl)cccc1NC(=O)c1cc(-c2cccc(Cl)c2)on1	-	-	-	-
COc1ccc(NC(=O)CSc2oc(-c3ccc(C)cc3)nc2S(=O)(=O)c2ccc(C)cc2)c(OC)c1	50µM	-	-	-[2.29 µM]
Nc1c(N=Nc2ccc(-c3ccc(N=Nc4cc(S(=O)(=O)O)c5ccccc5c4N)cc3)cc2)cc(S(=O)(=O)O)c2ccccc12	.	2.24µM	28.2µM	.
CCOC(=O)c1cn(-c2nc(-c3ccc(Cl)c(Cl)c3)cs2)c2c(F)c(N3CCOCC3)c(F)cc2c1=O	-	2.51µM	-	-
COc1cc(C2NC(=O)C(C#N)=C(S)N2c2ccccc2)ccc1OC(C)C (configuration not stated)	-	-	35µM	-
COc1cc(/C=C/c2ccnc3ccccc23)cc(OC)c1OC	-	.	.	-[0.0914 µM]
COc1ccc(/C=C2\C(=O)ON=C2c2ccccc2)cc1	14µM	-	?	-
